# Source: PubChem BioAssay (Tox21)
# Several values for one entry are separate records, joined by “and”; a condition that tells them apart may be missing. Identical values can stand only once. Records with an inconclusive call do not appear. A number with no mark means an inactive call. Activity calls are given as the source filed them. Calls follow the shape of the dose curve; as a rule, active = well fitted activation curve with a large enough effect in the repeat runs; inconclusive = weak or mixed curves; inactive = no such curve, though single readings can be large or run the other way.
# Assay: qHTS assay for small molecules that induce genotoxicity in human embryonic kidney cells expressing luciferase-tagged ATAD5 (AID 651632); also: nearly all actives have a fitted effect of over 15% in size
# Conditions: HEK293T ATAD5-luciferase induction, 16 h; series mostly up to 83.3 µM; activation: at the top concentration
# Source text: U.S. Tox21 Program National Center for Advancing Translational Sciences [NCATS] NIH Chemical Genomics Center [NCGC] U.S. Environmental Protection Agency [EPA] National Institutes of Environmental Health Sciences [NIEHS] National Toxicology Program [NTP] U.S. Food and Drug Administration [FDA] Tox21 Assay Overview: As cancer cells divide rapidly and during every cell division they need to duplicate their genome by DNA replication. The failure to do so results in the cancer cell death. Based on this concept, many chemotherapeutic agents were developed but have limitations such as low efficacy and severe side effects etc. A new cell based assay was developed to find the compounds that effectively block DNA replication either by directly damaging DNA or by inhibiting other cellular mechanisms. Enhanced Level of Genome Instability Gene 1 (ELG1; human ATAD5) protein levels increase in response to various types of DNA damage. Using a luciferase reporter-gene tagged with ATAD5, a cell-based assay [developed by Kyungjae Myung, NHGRI, NIH] was used to measure the induction of ATAD5 in human embryonic kidney cells (HEK293T). So, increase in luciferase activity can be used to identify the compounds that cause genetic stress.
# Tox21 Assay Protocol Summary: For genotoxicity screening, 2,000 cells in 5 uL/well were dispensed into white, solid-bottom 1536-well plates using a Multidrop Combi (Thermo Scientific) dispenser. Following transfer of 23 nL compound or DMSO vehicle by a pin tool, the plates were incubated 16 hr at 37C and 5% CO2. 5 ul Amplite (AAT Bioquest, Inc.) was then added to each plate and following 30 min incubation at room temperature, luciferase activity was quantified on a ViewLux CCD-based plate reader.
# % is scaled to controls: 0 for no effect and ±100 for the full control effect; potency is read from the fitted curve at half-maximal effect.
SMILES,activation,Potency
O=c1cccccc1O,1.98% [at 95.3 µM],
CS(=O)(=O)CCNCc1ccc(-c2ccc3ncnc(Nc4ccc(OCc5cccc(F)c5)c(Cl)c4)c3c2)o1,-1.74%,
Cc1cc(O)c2ccccc2c1O,-0.565%,
CCCCCCCC[P+](CCCCCCCC)(CCCCCCCC)CCCCCCCC,-13.4%,
Cc1cccc(S(=O)(=O)O)c1C,1.12%,
CCCCCCOC(=O)c1ccc(O)cc1,,21.7 µM (active) and 19.3 µM (active)
CCCCN1C(=O)[C@@H]([C@H](O)C2CCCCC2)NC(=O)C12CCN(Cc1ccc(Oc3ccc(C(=O)O)cc3)cc1)CC2,-4.38%,
Cc1ccc2oc(CN(Cc3ccccc3)C(=O)Nc3c(F)cc(F)cc3F)c(-c3ccc(Cl)cc3)c2c1,-7.41%,
O=C(c1ccc(O)cc1O)c1ccc(O)cc1O,,inactive
C[C@]12CCC(=O)C=C1CC[C@@H]1[C@@H]2[C@@H](O)C[C@@]2(C)[C@H]1CC[C@]2(O)C(=O)COC(=O)CCC(=O)O,5.28%,
CCC(N)(CO)CO,1.16% [at 95.3 µM],
NNc1nc(-c2ccc([N+](=O)[O-])cc2)cs1,-10.9%,
CCCCCCC[N+](CC)(CC)CCCCc1ccc(Cl)cc1,-12.7% [at 39.1 µM],
COc1ccc(CN2CCN(C(c3ccc(F)cc3)c3ccc(F)cc3)CC2)c(OC)c1OC,-20.6%,
CCCCCCCC/C=C/CCCCCCCC1=NCCN1CCO,-13.1%,
ON=C1CCCC1,1.71% [at 95.3 µM],
COC(=O)C1=C(C)NC(C)=C(C(=O)OCC(C)C)C1c1ccccc1[N+](=O)[O-] (stereo not given),,inactive
Clc1ccc2n[nH]nc2c1,1.77%,
N#CSc1ccc(N)c([N+](=O)[O-])c1,1.98% [at 95.3 µM],
CCCCCCCCCCC=O,3.97% [at 95.3 µM],

SMILES,activation,Potency
CCCCCCCCCCCCCC[P+](CCCC)(CCCC)CCCC (tested in a mixture with another compound),-12.9% [at 95.3 µM],
C=CC(=O)OCC(CO)(COC(=O)C=C)COC(=O)C=C,,4.87 µM (active) and 5.45 µM (active)
Oc1cc2ccccc2c2ccccc12,-13.6%,
Oc1ccc2cc(SSc3ccc4cc(O)ccc4c3)ccc2c1,,inactive
CCCCC(CC)CN=C(N)NC(N)=NCCCCCCN=C(N)NC(N)=NCC(CC)CCCC (stereo not given),-22.9%,
CN(C)c1ccc(C2(c3ccc(N(C)C)cc3)OC(=O)c3cc(N(C)C)ccc32)cc1,-0.379%,
COc1cccc2c1C(=O)c1c(O)c3c(c(O)c1C2=O)C[C@@](O)(C(=O)CO)C[C@@H]3O[C@H]1C[C@H](N)[C@H](O[C@@H]2CCCCO2)[C@H](C)O1,,2.37 µM (active)
OCCN(CCO)c1nc(N2CCCCC2)c2nc(N(CCO)CCO)nc(N3CCCCC3)c2n1,-12.7%,
Fc1ccc(C(c2ccc(F)cc2)N2CCN(C/C=C/c3ccccc3)CC2)cc1,-11.8%,
CC[C@H](c1ccc(O)cc1)[C@@H](CC)c1ccc(O)cc1,,inactive
O=C1Cc2cc(CCN3CCN(c4nsc5ccccc45)CC3)c(Cl)cc2N1,,inactive
C[n+]1cc2c3c(ccc2c2ccc4cc5c(cc4c21)OCO5)OCO3,-25.3%,
CC(C)(C)C(=O)OCOC(=O)[C@@H]1N2C(=O)[C@@H](NC(=O)[C@H](N)c3ccccc3)[C@H]2SC1(C)C,2.49% [at 39.1 µM],
CCCCCCCCCCCCCCCCCC[N+](C)(C)C,-13.8% [at 95.3 µM],
O=C(NOCC1CC1)c1ccc(F)c(F)c1Nc1ccc(I)cc1Cl,-12.2%,
CCCCCCCC[N+](CCCCCCCC)(CCCCCCCC)CCCCCCCC,-13.1%,
CCc1cc(Cc2cc(CC)c(N)c(CC)c2)cc(CC)c1N,-6.02%,
CO[Si](CCCNc1ccccc1)(OC)OC,1.02%,
C=C(C)C(=O)OCC(O)COc1ccc(C(C)(C)c2ccc(OCC(O)COC(=O)C(=C)C)cc2)cc1 (stereo not given),-15.9%,
C/C=C(\C)C(=O)OCc1ccccc1,-1.32%,
